According to the supplement of paper PMC10037445:
± gives the standard deviation of the averaged measurements. In all, about 2,900 compounds were measured (“IRF Lucia reporter activity, fold change vs agonist alone”: median about 0.9, highest 2% from about 2.8 on). This is one part of a sample in which the highest values are shown more often than they occur.

Tests used:
[1] = test system: RAW-Dual; assay: IRF Lucia reporter activity, fold change vs agonist alone; cytotoxicity flag (confluency mask): not cytotoxic; higher = enhanced IRF activity
In short: (§1)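 Cytotoxic wells were those whose IncuCyte confluency was below 70% of agonist controls in both mask sets. The cells were RAW-Dual macrophages at 50,000 cells/well in DMEM on 384-well plates, dosed with 50 nL of library stock by pin tool, stimulated with a PRR agonist 1 h later, and kept at 37 °C, 5% CO2 for 20 hours. IRF and NF-κB reporter activity, as fold change over agonist-alone wells, came from supernatant read by QuantiLuc luminescence and QuantiBlue absorbance, respectively.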

[2] = test system: RAW-Dual; assay: IRF Lucia reporter activity, fold change vs agonist alone; higher = enhanced IRF activity; settings: library stock concentration (final ~1000-fold dilution): 10 mM, agonist: MPLA (TLR4) […]
In short: as §1

[3] = test system: RAW-Dual; assay: IRF Lucia reporter activity, fold change vs agonist alone; cytotoxicity flag (confluency mask): cytotoxic (confluency <70% of control); higher = enhanced IRF activity
In short: as §1

[4] = agonist: 3'3'-cGAMP (STING) 10 ug/mL
[5] = cytotoxicity flag (confluency mask): cytotoxic (confluency <70% of control)
[6] = cytotoxicity flag (confluency mask): not cytotoxic

## CN1C(=O)NC(Cc2c[nH]c3c(Cl)cccc23)C1=O (centres undefined) (library stock concentration (final ~1000-fold dilution): 10 mM)
[1]; [4]
  IRF Lucia reporter activity: 0.896
[1]; agonist: LPS (TLR4) 0.1 ug/mL
  IRF Lucia reporter activity: 0.697

## CC(C)CC1NC(=O)C(C(C)C)NC(=O)C2CCCN2C(=O)C(CC(=O)O)NC(=O)C(Cc2c[nH]c3ccccc23)NC1=O (centres undefined) (library stock concentration (final ~1000-fold dilution): 10 mM)
[1]; [4]
  IRF Lucia reporter activity: 1.23
[1]; agonist: LPS (TLR4) 0.1 ug/mL
  IRF Lucia reporter activity: 1.01

## CN1C(=O)C(Cc2c[nH]c3ccccc23)NC1=S (centres undefined) (library stock concentration (final ~1000-fold dilution): 10 mM)
[1]; [4]
  IRF Lucia reporter activity: 0.553
[1]; agonist: LPS (TLR4) 0.1 ug/mL
  IRF Lucia reporter activity: 3.04

## CC(=O)OCC1OC([S-])C(OC(C)=O)C(OC(C)=O)C1OC(C)=O.CCP(CC)CC.[Au+] (centres undefined)
[2]; [5]
  IRF Lucia reporter activity: 0.0231

## CC(=O)OCC1OC([S-])C(OC(C)=O)C(OC(C)=O)C1OC(C)=O.CCP(CC)CC.[Au+] (centres undefined) (library stock concentration (final ~1000-fold dilution): 10 mM)
[3]; [4]
  IRF Lucia reporter activity: 0.0169
[3]; agonist: LPS (TLR4) 0.1 ug/mL
  IRF Lucia reporter activity: 0.0188

## CC(=O)OC1CC/C(C)=C/CC/C(C)=C/CC2(C(C)C)CCC1(C)O2 (centres undefined) (library stock concentration (final ~1000-fold dilution): 10 mM)
[1]; [4]
  IRF Lucia reporter activity: 0.818 ± 0.25
[1]; agonist: LPS (TLR4) 0.1 ug/mL
  IRF Lucia reporter activity: 0.744 ± 0.15

## O=C(/C=C/c1ccc(O)c(O)c1)O[C@@H]1C[C@@](O)(C(=O)O)C[C@@H](O)[C@@H]1O (library stock concentration (final ~1000-fold dilution): 10 mM)
[1]; [4]
  IRF Lucia reporter activity: 1.02
[1]; agonist: LPS (TLR4) 0.1 ug/mL
  IRF Lucia reporter activity: 1.23

## CC(C)(C)NC(=O)C1CN(Cc2cccnc2)CCN1CC(O)CC(Cc1ccccc1)C(=O)NC1c2ccccc2CC1O.O=S(=O)(O)O (centres undefined) (library stock concentration (final ~1000-fold dilution): 10 mM)
[1]; [4]
  IRF Lucia reporter activity: 1.1
[1]; agonist: LPS (TLR4) 0.1 ug/mL
  IRF Lucia reporter activity: 0.77

## CS(=O)(=O)O.Cc1c(O)cccc1C(=O)NC(CSc1ccccc1)C(O)CN1CC2CCCCC2CC1C(=O)NC(C)(C)C (centres undefined)
[2]; [6]
  IRF Lucia reporter activity: 2.24

## CS(=O)(=O)O.Cc1c(O)cccc1C(=O)NC(CSc1ccccc1)C(O)CN1CC2CCCCC2CC1C(=O)NC(C)(C)C (centres undefined) (library stock concentration (final ~1000-fold dilution): 10 mM)
[1]; [4]
  IRF Lucia reporter activity: 0.918
[1]; agonist: LPS (TLR4) 0.1 ug/mL
  IRF Lucia reporter activity: 3.62

## CC(C)c1nc(CN(C)C(=O)NC(C(=O)NC(Cc2ccccc2)CC(O)C(Cc2ccccc2)NC(=O)OCc2cncs2)C(C)C)cs1 (centres undefined)
[2]; [6]
  IRF Lucia reporter activity: 1.07

## CC(C)c1nc(CN(C)C(=O)NC(C(=O)NC(Cc2ccccc2)CC(O)C(Cc2ccccc2)NC(=O)OCc2cncs2)C(C)C)cs1 (centres undefined) (library stock concentration (final ~1000-fold dilution): 10 mM)
[1]; [4]
  IRF Lucia reporter activity: 0.757
[1]; agonist: LPS (TLR4) 0.1 ug/mL
  IRF Lucia reporter activity: 1.34

## Cc1cc(C(=O)NC(C)(C)C)cc(C#Cc2ccc3c4c(oc3c2)C(C)(C)c2cc(NS(C)(=O)=O)ccc2C4=O)n1 (library stock concentration (final ~1000-fold dilution): 10 mM)
[1]; [4]
  IRF Lucia reporter activity: 0.196
[1]; agonist: LPS (TLR4) 0.1 ug/mL
  IRF Lucia reporter activity: 0.504

## CCC1=CC2CN(C1)Cc1c([nH]c3ccccc13)C(C(=O)OC)(c1cc3c(cc1OC)N(C)C1C(O)(C(=O)OC)C(OC(C)=O)C4(CC)C=CCN5CCC31C54)C2 (centres undefined)
[2]; [5]
  IRF Lucia reporter activity: 2.68

## CCC1=CC2CN(C1)Cc1c([nH]c3ccccc13)C(C(=O)OC)(c1cc3c(cc1OC)N(C)C1C(O)(C(=O)OC)C(OC(C)=O)C4(CC)C=CCN5CCC31C54)C2 (centres undefined) (library stock concentration (final ~1000-fold dilution): 10 mM)
[3]; [4]
  IRF Lucia reporter activity: 0.371
[3]; agonist: LPS (TLR4) 0.1 ug/mL
  IRF Lucia reporter activity: 2.95

## CCC1(O)CC2CN(CCc3c([nH]c4ccccc34)C(C(=O)OC)(c3cc4c(cc3OC)N(C)C3C(O)(C(=O)OC)C(OC(C)=O)C5(CC)C=CCN6CCC43C65)C2)C1.O=S(=O)(O)O (centres undefined) (library stock concentration (final ~1000-fold dilution): 10 mM)
[3]; [4]
  IRF Lucia reporter activity: 0.226
[3]; agonist: LPS (TLR4) 0.1 ug/mL
  IRF Lucia reporter activity: 2.16

## CCC1(O)CC2CN(CCc3c([nH]c4ccccc34)C(C(=O)OC)(c3cc4c(cc3OC)N(C=O)C3C(O)(C(=O)OC)C(OC(C)=O)C5(CC)C=CCN6CCC43C65)C2)C1.O=S(=O)(O)O (centres undefined)
[2]; [6]
  IRF Lucia reporter activity: 1.06

## CCC1(O)CC2CN(CCc3c([nH]c4ccccc34)C(C(=O)OC)(c3cc4c(cc3OC)N(C)C3C(O)(C(=O)OC)C(OC(C)=O)C5(CC)C=CCN6CCC43C65)C2)C1.O=S(=O)(O)O (centres undefined)
[2]; [5]
  IRF Lucia reporter activity: 2.07

## CCC1(O)CC2CN(CCc3c([nH]c4ccccc34)C(C(=O)OC)(c3cc4c(cc3OC)N(C=O)C3C(O)(C(=O)OC)C(OC(C)=O)C5(CC)C=CCN6CCC43C65)C2)C1.O=S(=O)(O)O (centres undefined) (library stock concentration (final ~1000-fold dilution): 10 mM)
[1]; [4]
  IRF Lucia reporter activity: 0.107
[1]; agonist: LPS (TLR4) 0.1 ug/mL
  IRF Lucia reporter activity: 2.02

## CCCCS(=O)(=O)NC(Cc1ccc(OCCCCC2CCNCC2)cc1)C(=O)O.Cl.O (centres undefined) (library stock concentration (final ~1000-fold dilution): 10 mM)
[1]; [4]
  IRF Lucia reporter activity: 0.894
[1]; agonist: LPS (TLR4) 0.1 ug/mL
  IRF Lucia reporter activity: 1.35
